These results are taken from the supplement of paper PMC11001985.

Values without a mark were called inactive.

For this assay, the target named is HSP90AA1 (UniProt P07900). Description: lysine labeling ratio R10:1 (500 µM / 50 µM probe), SILAC-ABPP in living cells; higher = lower intrinsic lysine reactivity toward the probe, active = 2 or less. Particulars: HeLa, probe concentrations 500 vs 50 µM. Here is the method:
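Living HeLa cells (SILAC light/heavy) in PBS at room temperature were labeled with 50 µM versus 500 µM of the lysine-reactive, reductant-cleavable probe OPA-S-S-alkyne (SILAC labeling time not stated). Probe-modified peptides were CuAAC-biotinylated, captured on neutravidin and eluted with DTT/IAA, then quantified by LC-MS/MS. R = median peptide ratio per lysine (500/50 µM), combined over 3 forward and 3 reverse SILAC replicates. Ratios are capped at 20; R < 2 = hyper-reactive.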

In the case of `C#CCNC(=O)CCSSCCC(=O)NCCc1ccc(C=O)c(C=O)c1`, the “lysine labeling ratio R10:1” value runs as follows: (lysine site: K58) 3.2; (lysine site: K84) 4.81; (lysine site: K457) 0.935 (active); (lysine site: K458) 2.96; (lysine site: K585) 6.47; (lysine site: K632) 5.33.
